The record followed here is PubChem BioAssay AID2737 (National Center for Advancing Translational Sciences (NCATS), 2010).

Calls of active or inactive are those of the source.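 How the source made its calls: active means compounds inhibiting cruzain with a measured inhibition constant Ki under 100 µM; inactive means the rest.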

Chain of Cruzipain (Trypanosoma cruzi) (P25779 123-467 limits assumed): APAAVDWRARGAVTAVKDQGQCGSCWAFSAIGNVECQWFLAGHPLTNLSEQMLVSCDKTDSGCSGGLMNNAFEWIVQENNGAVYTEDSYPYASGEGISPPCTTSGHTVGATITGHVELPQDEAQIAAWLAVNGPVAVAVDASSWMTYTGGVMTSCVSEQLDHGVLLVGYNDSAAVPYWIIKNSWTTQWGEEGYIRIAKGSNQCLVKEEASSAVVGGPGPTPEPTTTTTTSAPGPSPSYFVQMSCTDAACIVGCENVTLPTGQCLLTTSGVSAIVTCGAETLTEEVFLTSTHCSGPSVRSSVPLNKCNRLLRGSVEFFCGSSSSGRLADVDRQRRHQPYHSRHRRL

The assay has as its target Cruzipain (Trypanosoma cruzi) (UniProt P25779). Kind of assay: Confirmation Competitive Binding Assay for Inhibitors of Cruzain. Conditions: recombinant cruzain, Z-FR-AMC fluorogenic cleavage, Ki. The procedure: Cruzain is a cysteine protease from the tropical parasite Trypanosoma cruzi. This assay protocol is for follow-up Ki determination of cruzain inhibitors of interest. Cruzain inhibition was determined using a competitive binding assay. See following references for additional details: Jadhav A, et al. J Med Chem. 2010 Jan 14;53(1):37-51. Mott BT, et al. J Med Chem. 2010 Jan 14;53(1):52-60. Assay Provider: Shoichet, Brian; University of California, San Fancisco Screening Center PI: Austin, C.P. Screening Center: NIH Chemical Genomics Center [NCGC]
Cruzain activity was measured by monitoring the cleavage of the fluorogenic substrate Z-Phe-Arg-aminomethylcoumarin (Z-FR-AMC). All cruzain assays were performed in Sodium Acetate 0.1 M pH 5.5 and in the presence of 5 mM dithiothreitol (DTT). The final concentration of cruzain was 0.4 nM, and the substrate concentration was 2.5 uM (Km = 2 uM), except for Ki determination, when the Z-FR-AMC varied from 0.31 to 20 uM, in two fold increments. Assays were conducted in presence of 0.01% Triton X-100. Assays were followed for five minutes, and activity was calculated based on initial rates. […] Data was analyzed with Prism 4 (GraphPad), and Ki values were determined from Lineweaver-Burk and Dixon plots.
With `O=C(COc1ccccc1Br)NCCc1nc2ccccc2[nH]1`, the Potency is 2000 nM (active).
Next, `Cc1ccc(C)c(OCCn2c(CCNC(=O)C3CCCCC3)nc3ccccc32)c1`: 2000 nM (active).
